# Screening results from PubChem BioAssay.
# MCF10A rereplic: A quantitative high throughput screen for small molecules that induce DNA re-replication in MCF 10a normal breast cells; MCF 10A DNA re-replication, Hoechst nuclear intensity, 48 h; Potency, µM (top dose mostly 46.1 µM), inactives show at the top dose activity, positive = re-replication, actives largely listed as activators; 2.9% of 350,000 active; further: potency means the concentration at half of the fitted maximal effect; % of control where 0% means no effect; nearly all actives have a fitted effect of over 50% in size
# IL1B secr inh: qHTS for Inhibitors of Inflammasome Signaling: IL-1-beta AlphaLISA Primary Screen; 4.7% of 360,000 active; THP-1 LPS/ATP IL-1B secretion, AlphaLISA, 16 h; active compounds read low; activity change, % at 57.5 µM; in the data active means activity change below about -50%; inconclusive means mostly about -30% to -49%; further: on the % scale 0 is the no-effect control and ±100 the full control effect
#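 THP-1 cells pretreated 1 hr with compounds (up to 57.5 uM final), then stimulated with LPS (250 ng/mL final) plus ATP (1.25 mM final); secreted IL-1B measured by AlphaLISA after 16 hr, decreased signal indicating inhibition.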
# Chronic BCR inh: qHTS Assay to Find Inhibitors of Chronic Active B-Cell Receptor Signaling; ABC-DLBCL IkBa-CBG/CBR reporter, luminescence ratio, 4 h; Potency, µM (titrated, usually from 46.1 µM), inactives show top-dose activity change, negative = inhibition, most hits filed as inhibitors; 0.05% of 340,000 active; AID 493014, 2011; active means well fitted inhibition curve with a large enough effect in the signal ratio, with a control signal flat, not every such curve was filed as active; inconclusive means small, poorly fitted or top-dose-only effect, or effect the other way, or a change in a side signal; the % refers to the signal ratio;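 further: potency means the concentration at half of the fitted maximal effect; plate controls were basal doxycycline-induced cells for no effect and cells given 10 µM MG132 for full effect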
#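 TMD8 human ABC-DLBCL cells with doxycycline-inducible IκBα–green luciferase fusion and unfused red luciferase, in 0.5% FBS medium; compounds up to 46 uM, 4 h at 37C. Green/red luminescence ratio, filter-overlap corrected, fitted to concentration-response curves.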
# TDP1 cell noCPT: qHTS for Inhibitors of human tyrosyl-DNA phosphodiesterase 1 (TDP1): qHTS in cells in absence of CPT; DT40 Tdp1-/- hTDP1 cells, no CPT, ATP luminescence, 48 h; Potency, µM (top dose mostly 46.2 µM), for the others: at the highest dose activity change, negative = growth inhibition, usual class: inhibitors; 15% of 420,000 active; further: potency means the concentration at half of the fitted maximal effect; on the % scale 0 is the no-effect control and ±100 the full control effect; nearly all actives have a fitted effect of over 55% in size
#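 Chicken DT40 Tdp1-/- cells stably complemented with human TDP1 were seeded at 400 cells/well with DMSO in place of 20 nM camptothecin. After compound pinning, cells grew at least 48 hr at 37 °C; viability read by CellTiter-Glo luminescence.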
# SW480 rerep: A quantitative high throughput screen for small molecules that induce DNA re-replication in SW480 colon adenocarcinoma cells; SW480 DNA re-replication, Hoechst DNA content imaging, 48 h; Potency, µM (series often up to 46.1 µM), for the others: at the highest dose re-replication activation, actives largely listed as activators; 1.8% of 340,000 active; AID 624297, 2012; further: potency means the concentration at half of the fitted maximal effect; % of control where 0% means no effect; nearly all actives have a fitted effect of over 55% in size
#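 Readout is total intensity of Hoechst-stained nuclei, excited at 405 nm and collected at 500-530 nm. Compound treatment lasted 48 hr at 37 C in 5% CO2 before staining.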
# TDP1 cell CPT: qHTS for Inhibitors of human tyrosyl-DNA phosphodiesterase 1 (TDP1): qHTS in cells in presence of CPT | Potency, µM (titrated, usually from 46.2 µM), for the others: at the top dose activity change, negative = growth inhibition, most hits filed as inhibitors | chicken DT40 Tdp1-/-;hTDP1 cells + 20 nM CPT, ATP luminescence, 48 h | 12% of 420,000 active | AID 686979, 2013; further: potency means the concentration at half of the fitted maximal effect; on the % scale 0 is the no-effect control and ±100 the full control effect; nearly all actives have a fitted effect of over 55% in size
#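 Chicken DT40 Tdp1-/- cells stably complemented with human TDP1 were seeded at 400 cells/well in medium containing 20 nM camptothecin, exposed to pin-transferred compounds, and grown at 37 °C for at least 48 hr. Viability was read as ATP luminescence.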
# * = called active by the depositor; ? = inconclusive; . = not tested or not shown; [ ] = remark or other dose. Hits are enriched below; roughly 19% of the tested compounds scored in any of these assays. Unless noted, the call rests on the fitted dose curve; in most records, active means well fitted curve in the direction sought with a large enough effect; inconclusive means small, poorly fitted or top-dose-only effect, or another doubt; inactive means no such curve, though single readings can be large; an effect the other way counts as inactive or inconclusive.
SMILES,MCF10A rereplic,IL1B secr inh,Chronic BCR inh,TDP1 cell noCPT,SW480 rerep,TDP1 cell CPT
CC1CN(S(=O)(=O)c2cc(C(=O)N(C)Cc3cccs3)ccc2Cl)CC(C)O1 (stereo not drawn),11.1%,31.7,-1.5%,?,-2.6%,?
COc1ccc(N2CCN(C(=O)c3ccc(CSc4ccccc4)cc3)CC2)cc1,23.6%,7.6,6.1%,-25.9%,-0.5%,-8.3%
CCOC(=O)c1[nH]c(C)c(CCC(=O)Nc2ccccc2OCC)c1C,.,.,.,16.4µM*,.,?
CCc1ccccc1NC(=O)CC(C)n1nc(C)cc1C (stereo not drawn),.,.,.,-13.9%,.,-2.9%
COc1ccc(Cc2c(C(C)(C)C)nc3c(C)cc(Br)cn23)c(C)c1,.,0.0,.,23.1µM*,.,18.4µM*
CC1(C)CC(=O)C=C(c2ccc(CO)cc2)C1=O,.,2.2,.,-15.2%,.,0.9%
CCCSCCCNC(=O)C1CCCN(c2nn3cc(-c4ccc(OC)cc4)nc3s2)C1 (stereo not drawn),.,.,.,13µM*,.,20.6µM*
C=CCn1c(-c2ccc(OC)cc2)nc2ccccc21,5.0%,-6.9,1.9%,9.2µM*,-3.5%[9.22 µM],18.4µM*
O=C(/C=C/c1ccccc1)NNC(=O)c1ccco1,5.6%,0.4,?,-12.9%,2.6%,0.8%
CC(C)(C)c1ccccc1OCCCCCn1ccnc1,-1.6%,-98.0*,-3.4%,?,2.3%,?
Cc1ccc(CNC(=O)c2ccc(CSCc3ccc(Cl)cc3)o2)cc1,.,.,0.0%,16.4µM*,.,?
Cc1ccc(NC2=C(N3CCCCC3)C(=O)c3ccccc3C2=O)cc1,5.8µM*,-67.8*,?,2.31µM*,2.91µM*,2.59µM*
C[n+]1c(-c2ccccc2)cc2c(=Cc3ccccc3)c3ccccc3n21,20.6µM*,-100.1*,.,0.517µM*,?,0.517µM*
N#Cc1ccc(CN2CC3(CCN(C(=O)c4ccco4)CC3)C2)cc1,.,.,.,-14.5%,.,11.6%
CCCOC(=O)c1ccc(-c2ccc(C=O)o2)cc1,-0.3%,-4.9,?,?,-5.8%,-23.9%
CCn1c(=O)c2cc(C(=O)NC3CCC(C)CC3)sc2c2ccccc21 (stereo not drawn),.,.,.,-84.6%,.,16.4µM*
CCn1cc(/C=N/N=C2\CCC3C4CCc5cc(O)ccc5C4CC[C@]23C)c(C)n1 (stereo partly drawn),?,0.0,-0.3%,20.6µM*,-7.6%,16.4µM*
COc1ccccc1NC(=O)CSc1ccc(-c2ccc(-n3cccn3)cc2)nn1,10.1%,-14.7,8.1%,18.4µM*,-4.5%,?
Cc1ccc2cc(CN(CCc3ccccc3)C(=S)NCCCN(C)C)c(=O)[nH]c2c1,?,?,-28.5%,25.9µM*,?,?
COc1ccc2no[n+]([O-])c2c1,.,.,-8.5%,.,.,.
COc1cc(C)ccc1OCc1cc(C(=O)N(C)CCCN2CCOCC2)no1,-3.8%,-19.3,4.5%,2.8%,-18.4%,2.0%
COc1cc(/C=C2/SC(=O)NC2=O)ccc1OCc1ccccc1,25.9µM*,101.8,7.9%,?,17.1%,-18.0%
